# Compound activity: PubChem BioAssay, National Center for Advancing Translational Sciences (NCATS)
# The list is not random: actives were taken first. Their share in the collection is about 19%.
# HT1080-NT tox: kills 2HG-producing HT-1080-NT fibrosarcoma cells; AID 686970; 1.6% of 360,000 active; HT-1080-NT fibrosarcoma viability, CellTiter-Glo ATP luminescence, 48 h; Potency, µM (titrated, usually from 46.1 µM), inactives show top-dose activity, negative = less viability, most hits filed as cytotoxic;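 note: NT is the 2HG producing partner of a matched IDH1 knockdown line; potency is the fitted concentration of half-maximal effect; 0% = DMSO-treated cells and -100% = media-only wells without cells; nearly all actives have a fitted effect of over 55% in size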
#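 Viability of the 2HG-overproducing fibrosarcoma line after 48 hours of compound exposure at 37 degrees C was determined by luminescence with CellTiter-Glo, and concentration-effect curves were then fitted and categorized.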
# HT1080 IDH1KD tx: toxicity to HT-1080 IDH1 knockdown cells (counter line). Potency, µM (titrated, usually from 46.1 µM), without a hit: at the top dose activity, negative = toxicity, actives largely listed as cytotoxic. AID 686971. 2% of 360,000 active. HT-1080 IDH1 knockdown viability, ATP luminescence, 48 h;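 note: potency is the fitted concentration of half-maximal effect; 0% = DMSO wells and -100% = cell-free medium wells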
#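 Cytotoxicity counter-line: IDH1KD HT-1080, 48 h, CellTiter-Glo. Curves classed by r2, magnitude and activity.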
# DT40 TDP1 no CPT: qHTS for Inhibitors of human tyrosyl-DNA phosphodiesterase 1 (TDP1): qHTS in cells in absence of CPT | DT40 Tdp1-/- hTDP1 cells, no CPT, ATP luminescence, 48 h | Potency, µM (series often up to 46.2 µM), inactives show top-dose activity change, negative = growth inhibition, hits mostly inhibitors | 15% of 420,000 active; note: potency is the fitted concentration of half-maximal effect; nearly all actives have a fitted effect of over 55% in size
#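 A cellular qHTS used chicken DT40 cells lacking endogenous Tdp1 but carrying stably transfected human TDP1. Compounds were applied without camptothecin, and cell growth kinetics were judged by ATP-dependent luminescence after ≥48 hr.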
# TDP1 cell CPT: DT40-hTDP1 cell growth loss with CPT. chicken DT40 Tdp1-/-;hTDP1 cells + 20 nM CPT, ATP luminescence, 48 h. Potency, µM (series often up to 46.2 µM), without a hit: at the highest dose activity change, negative = growth inhibition, usual class: inhibitors. 12% of 420,000 active; note: potency is the fitted concentration of half-maximal effect; nearly all actives have a fitted effect of over 55% in size
#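 Chicken DT40 Tdp1-/- cells complemented with human TDP1, 400 cells/well, exposed to compounds plus 20 nM camptothecin for at least 48 h at 37 C; viability read as ATP content by CellTiter-Glo luminescence.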
# IL1B secr inh: inflammasome signaling inhibition, IL-1 beta readout; THP-1 LPS/ATP IL-1B secretion, AlphaLISA, 16 h; stronger effect = lower value; activity change, % at 57.5 µM; 4.7% of 360,000 active; AID 743279; in the data active = activity change below about -50%; inconclusive = mostly about -30% to -49%
#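 THP-1 cells pretreated 1 hr with compounds (up to 57.5 uM final), then stimulated with LPS (250 ng/mL final) plus ATP (1.25 mM final); secreted IL-1B measured by AlphaLISA after 16 hr, decreased signal indicating inhibition.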
# ELG1 repair inh: ELG1-dependent DNA repair inhibition. HEK293T ELG1-luciferase reporter, luminescence, 16 h; DNA damage induced by 5-fluorouridine. Potency, µM (highest dose often 46.1 µM), for the others: at the highest dose activity change, negative = inhibition, hits mostly inhibitors. 2.3% of 330,000 active. AID 504467; note: potency is the fitted concentration of half-maximal effect; nearly all actives have a fitted effect of over 55% in size
#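 In this reporter screen, reduction of luminescence relative to DMSO vehicle indicated activity. Compounds and 5-fluorouridine were added together to 2,000 cells per well, incubated for 16 hr at 37 °C, then developed with ONE-Glo.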
# * hit, by the source's call; ? = inconclusive; . = no result shown; [ ] = another dose, or the depositor's remark. Unless noted, calls come from the whole dose curve; as a rule, active = well fitted curve in the direction sought with a large enough effect; inconclusive = small, poorly fitted or top-dose-only effect, or another doubt; inactive = no such curve, though single readings can be large; an effect the other way counts as inactive or inconclusive. Unless noted, % is set by controls: 0 for no effect and ±100 for the full control effect.
SMILES,HT1080-NT tox,HT1080 IDH1KD tx,DT40 TDP1 no CPT,TDP1 cell CPT,IL1B secr inh,ELG1 repair inh
C[C@@H]1CNC(=O)c2c(C(=O)NC3CCN(C(=O)OC(C)(C)C)CC3)ncn21,-1%,0%,-5%,-1%,22,.
CCOc1ccc(NC(=O)C(CC(=O)O)Cc2ccc(C)cc2)cc1 (stereo not drawn),6%,0%,2%,26%,5,-6%
CN(C)CCC1(C2=CCCC2)CC/C(=C/c2ccc(Cl)cc2)C1=O (stereo not drawn),?,?,8.2µM*,7.3µM*,-111*,.
CN(C)c1ccc(C(=C2C=CC(=[N+](C)C)C=C2)c2ccc(N(C)C)cc2)cc1,.,.,0.52µM*,0.23µM*,.,.
O=C(O)C[C@H](O)C[C@H](O)/C=C/c1c(C2CC2)nc2ccccc2c1-c1ccc(F)cc1,.,.,1.9µM*,2.7µM*,.,.
Cc1ccc(NC(=O)c2cc(NC(=O)c3ccco3)ccc2N2CCOCC2)cc1Cl,-10%,2%[9.24 µM],?,?,-19,16µM*
COc1ccc(C(=O)CCc2ccc(OC)c(OC)c2)cc1,4%,-19%,18µM*,?,-1,.
O=C(Nc1nc2nc(-c3ccccc3)cc(-c3ccccc3)n2n1)c1ccco1,?,26µM*,23µM*,23µM*,-4,8.2µM*
CCN(CC)CCOc1ccc(Br)cc1,7%,4%,-19%,-9%,-19,16%
CC(C)(C)NC(=O)C(c1ccc(C#N)cc1)n1c(=O)c(-c2cc3ccccc3[nH]2)nc2ccccc21 (stereo not drawn),?,?,?,?,16,.
CC(C)(C)OC(=O)N1CCC(NC(=O)c2[nH]cnc2C(=O)Nc2cccc(Cl)c2)CC1,13%,10%,?,?,-58*,18µM*
COC(=O)[C@@]1(Sc2ccccc2)CC(=O)N[C@@H]1c1ccccc1,16%,3%,-22%,8%,77,.
CCOC(=O)N1CCN(c2ccnc3cc(Cl)ccc23)CC1,-6%,-16%,15µM*,?,-15,-12%
COc1ccc(-c2nnc(SCC(=O)N3CCCC3=O)n2N)cc1OC,12%,0%,-18%,3%,-2,1%
O=C(Cc1cccc(C(F)(F)F)c1)N1CCCC1,19%,4%,?,5%,-4,-1%
COc1ccccc1C(c1nnnn1Cc1ccccc1)N1CCN(C2CCCC2)CC1 (stereo not drawn),0%,-1%,?,?,-17,-22%
CCC(=O)OC1CC(C)N(C(=O)c2ccccc2)c2ccc(C)cc21 (stereo not drawn),-1%,-2%,14µM*,11µM*,-6,?
COc1ccc(Nc2ccc(Nc3ccc(OC)cc3)nn2)cc1,19%,13%,2%,-22%,26,?
COc1ccc(NC(=O)C2CCN(S(=O)(=O)c3cccc(-c4noc(C)n4)c3)CC2)cc1OC,.,.,21µM*,?,.,.
Cc1ccc(S(=O)(=O)N2CCN(C(=O)COC(=O)/C=C/c3ccccc3)CC2)c(C)c1,0%,-1%,-28%,16µM*,-12,4%
COc1ccc(NC(=O)c2cccc(Oc3ccc([N+](=O)[O-])cc3Cl)c2)cc1,?,?,4.6µM*,5.8µM*,39,-21%
CC(C)c1ccc(-n2cccc2/C=C2/C(=N)N3C=CSC3=NC2=O)cc1,-22%,?,?,?,1,16µM*
COc1cc(Cl)cc(/C=C/c2ccc3ccccc3n2)c1OC(C)=O,15µM*,15µM*,?,?,-102*,?
CN1CCN(CCc2nc3cc(NC(=O)COc4ccc([N+](=O)[O-])cc4)ccc3n2C)CC1,-1%,1%,-8%,-1%,-19,0%
COc1cc(C(=O)OCC(=O)NC2CCCCC2)cc(OC)c1OC,-2%,-9%,-29%,-19%,24,?
SMILES,HT1080-NT tox,HT1080 IDH1KD tx,DT40 TDP1 no CPT,TDP1 cell CPT,IL1B secr inh,ELG1 repair inh
Cc1ccc([C@H]2C[C@@H](n3cc(COC(=O)c4ccccc4)nn3)[C@H](O)CN2Cc2cccs2)cc1,5%,6%,21µM*,?,8,.
Cc1cc(N/N=C/c2ccc(Cl)cc2)nc(NCc2ccccc2)n1,-4%,-21%,8.2µM*,21µM*,-84*,-17%
Cc1cccc(C)c1NC(=O)c1c(-c2ccccc2)noc1C,1%,-20%,-8%,-26%,4,-2%
COc1ccc(Cc2c(C)nc(N)nc2Cl)cc1,2%,-9%,-8%,?,0,9%
Cc1ccc(C(=O)N/C(=C/c2ccccc2)C(=O)NCc2ccncc2)cc1,1%,1%,-4%,-4%,-2,?
CC(C)(C)c1ccc(C(=O)Nc2sc3c(c2C(=O)O)CCC3)cc1,-29%,?,?,?,17,3.7µM*
CCOC(=O)c1ccc2c(c1)NCc1cccc(OC)c1O2,19%,7%,10µM*,10µM*,3,?
Cc1nc(-c2ccccc2)sc1-c1ccc(SCC(=O)Nc2ccccc2)nn1,.,.,23µM*,?,.,.
O=C(Oc1ccc(Cl)c2cccnc12)c1cccnc1,?,?,?,?,?,-3%
CCCCOC(=O)CCc1nc2ccccc2[nH]c1=O,1%,1%,-1%,0%,17,29µM*
CCN1CCN(CC(=O)Nc2cccc(C)c2C)C(=O)C1=O,0%,1%,-25%,2.3µM*,-1,6%
Cc1cc(C(=O)CSc2nnc(-c3ccccc3)o2)c(C)n1CC1COc2ccccc2O1 (stereo not drawn),?,?,?,?,0,-30%
Cc1cc(C)cc(N2CCN(C(=O)N3CCOCC3)CC2)c1,14%,-1%,-13%,-10%,8,-1%
C=Cc1ccc(CSc2nc(-c3ccc(Cl)cc3)nc3c2Cc2c(CO)cnc(C)c2O3)cc1,.,.,23µM*,8.2µM*,.,.
COC(=O)C1CCN(C(=O)COC(=O)c2ccc3[nH]c4c(c3c2)CCCC4)CC1,10%,7%,10µM*,13µM*,12,-5%
Cc1cc(=O)[nH]c(SCC(=O)N2C(C)CCCC2C)n1 (stereo not drawn),-7%,-2%,-5%,-14%,22,-9%
O=[N+]([O-])c1ccc(N2CCCC2)cc1N1CCCC1,-3%,-4%,?,?,-24,-3%
CCN(C(=O)COC(=O)C12CC3CC(CC(NC(C)=O)(C3)C1)C2)C1CCCCC1,8%,10%,21µM*,?,15,8%
